Results as given in PubChem BioAssay (NCATS).
Records with an inconclusive call do not appear. A call without a number means that no potency is given here. Values without a mark were called inactive. Active and inactive are the calls of the source. The call rests on the fitted dose curve; in most records, active means well fitted inhibition curve with a large enough effect; inconclusive means small, poorly fitted or top-dose-only effect; inactive means flat fitted curve, though single readings scatter.

What was measured:
Experiment in all cases: qHTS profiling for inhibitors of Plasmodium falciparum proliferation (AID 504749); further: nearly all actives have a fitted effect of over 60% in size
Settings in all cases: P. falciparum in erythrocytes, SYBR Green DNA, 72 h; series mostly up to 28.7 µM
CP305 = test system: CP305
Procedure, shortened: (§1)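 Parasite proliferation within erythrocytes, 72 h exposure. Endpoint: SYBR Green I fluorescence after overnight lysis at room temperature. Controls: 0.29 uM artemisinin, DMSO.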

CP315 = test system: CP315
Procedure, shortened: as §1

CP325 = test system: CP325
Procedure, shortened: as §1

CP329 = test system: CP329
Procedure, shortened: as §1

CP335 = test system: CP335
Procedure, shortened: as §1

DFO2036 = test system: DFO2036
Procedure, shortened: as §1

DIV14 = test system: DIV14
Procedure, shortened: as §1

DIV17 = test system: DIV17
Procedure, shortened: as §1

DIV30 = test system: DIV30
Procedure, shortened: as §1

Dd2 = test system: Dd2
Procedure, shortened: as §1

ECU = test system: ECU
Procedure, shortened: as §1

FAB9 = test system: FAB9
Procedure, shortened: as §1

GB4 = test system: GB4
Procedure, shortened: as §1

HB3 = test system: HB3
Procedure, shortened: as §1

ICS = test system: ICS
Procedure, shortened: as §1

JCK = test system: JCK
Procedure, shortened: as §1

N140 = test system: N140
Procedure, shortened: as §1

P93_24 = test system: P93_24
Procedure, shortened: as §1

P94_40 = test system: P94_40
Procedure, shortened: as §1

PAD = test system: PAD
Procedure, shortened: as §1
Potency means the concentration at half of the fitted maximal effect.

SMILES	Potency (CP305)	Potency (CP315)	Potency (CP325)	Potency (CP329)	Potency (CP335)	Potency (DFO2036)	Potency (DIV14)	Potency (DIV17)	Potency (DIV30)	Potency (Dd2)	Potency (ECU)	Potency (FAB9)	Potency (GB4)	Potency (HB3)	Potency (ICS)	Potency (JCK)	Potency (N140)	Potency (P93_24)	Potency (P94_40)	Potency (PAD)
Clc1ccc2c(c1)C(c1ccccc1)=NCc1nncn1-2	inactive	inactive	inactive	inactive	inactive	inactive	inactive	inactive	inactive	inactive	inactive	inactive	inactive	inactive	inactive	inactive	inactive	inactive	inactive	inactive
CN1C(=O)COc2c(C(=O)NC3CN4CCC3CC4)cc(Cl)cc21 (configuration not stated)	inactive	inactive	inactive	inactive	inactive	inactive	inactive	inactive	inactive	inactive	inactive	inactive	inactive	inactive	inactive	inactive	inactive	inactive	inactive	inactive
CCCCCCC(=O)CCCCCC/C=C/C[C@@H](O)[C@H](O)[C@@](N)(CO)C(=O)O	inactive	inactive	inactive	inactive	inactive	inactive	inactive	inactive	inactive	inactive	inactive	inactive	inactive	inactive	inactive	inactive	inactive	inactive	inactive	inactive
COP(=S)(OC)SCN1C(=O)c2ccccc2C1=O	inactive	inactive	inactive	inactive	inactive	inactive	inactive	inactive	inactive	inactive	inactive	inactive	inactive	inactive	inactive	inactive	inactive	inactive	inactive	inactive
c1ccc2c(c1)sc1ccccc12	inactive	inactive	inactive	inactive	inactive	inactive	inactive	inactive	inactive	inactive	inactive	inactive	inactive	inactive	inactive	inactive	inactive	inactive	inactive	inactive
O=c1oc2ccccc2c(O)c1Cc1c(O)c2ccccc2oc1=O	inactive	inactive	inactive	inactive	inactive	inactive	inactive	inactive	inactive	inactive	inactive	inactive	inactive	inactive	inactive	inactive	inactive	inactive	inactive	inactive
CCC1(c2ccccc2)C(=O)N(COC)C(=O)N(COC)C1=O	inactive	inactive	inactive	inactive	inactive	inactive	inactive	inactive	inactive	inactive	inactive	inactive	inactive	inactive	inactive	inactive	inactive	inactive	inactive	inactive
CN1C[C@H](C(=O)N[C@]2(C)O[C@@]3(O)[C@@H]4CCCN4C(=O)[C@H](Cc4ccccc4)N3C2=O)C=C2c3cccc4[nH]cc(c34)C[C@H]21	6.75 µM (active)	12 µM (active)	6.75 µM (active)	15.1 µM (active)	0.675 µM (active)	1.26 µM (active)	0.536 µM (active)	0.338 µM (active)	1.69 µM (active)	0.141 µM (active)	0.316 µM (active)	6.31 µM (active)	1.69 µM (active)	0.447 µM (active)	0.0398 µM (active)	7.08 µM (active)	0.282 µM (active)	0.398 µM (active)	0.251 µM (active)	0.199 µM (active)
Clc1cccc(SC2CCNCC2)n1	inactive	inactive	inactive	inactive	inactive	inactive	inactive	inactive	inactive	inactive	inactive	inactive	inactive	inactive	inactive	inactive	inactive	inactive	inactive	inactive
O=P1(N(CCCl)CCCl)NCCCO1 (configuration not stated)	inactive	inactive	inactive	inactive	inactive	inactive	inactive	inactive	inactive	inactive	inactive	inactive	inactive	inactive	inactive	inactive	inactive	inactive	inactive	inactive
O=C1Nc2ccc(Cl)cc2C(c2ccccc2Cl)=NC1O (configuration not stated)	inactive	inactive	inactive	inactive	inactive	inactive	inactive	inactive	inactive	inactive	inactive	inactive	inactive	inactive	inactive	inactive	inactive			
CN1C(=O)C(O)N=C(c2ccccc2)c2cc(Cl)ccc21 (configuration not stated)	inactive	inactive	inactive	inactive	inactive	inactive	inactive	inactive	inactive	inactive	inactive	inactive	inactive	inactive	inactive	inactive	inactive	inactive	inactive	inactive
C[C@]12CC[C@@H]3c4ccc(OC(=O)N(CCCl)CCCl)cc4CC[C@H]3[C@@H]1CC[C@@H]2O	inactive	inactive	inactive	inactive	inactive	inactive	inactive	inactive	inactive	inactive	inactive	inactive	inactive	inactive	inactive	inactive	inactive	inactive	inactive	inactive
